# Hits are enriched below; roughly 4% of the tested compounds scored in any of these assays.
# tim23-1 inh: growth inhibitors of tim23-1 mutant yeast. S. cerevisiae tim23-1 growth, BacTiter-Glo luminescence, 24 h. inhibition, % at 20 µM. 330,000 tested, 1.3% active. AID 463212;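 active = growth inhibition of the mutant yeast at or above 50%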;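 also: temperature-sensitive mutant grown at 25 °C; plate controls were DMSO-treated mutant yeast for no effect and medium wells lacking yeast for full effect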
# NALP1 inh: inhibitors of NALP1 inflammasome in yeast; S. cerevisiae NALP1/ASC/caspase-1 growth, X-gal OD620, 72 h; inhibition, % at 10 µM; 280,000 tested, 0.61% active; in the data active = inhibition mostly above about 24%, no sharp cut-off; inactive = mostly below about 32%
# TIM10 inh: inhibits growth of TIM10 yeast strain. S. cerevisiae TIM10 strain growth, BacTiter-Glo luminescence, 24 h. inhibition, % at 10 µM. 330,000 tested, 1.4% active;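 active = inhibition of 40% or more at the single tested concentration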;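 also: wild-type TIM10 isogenic control strain grown at permissive 25 °C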
# NLRP3 yeast inh: inhibitors of NALP3 inflammasome in yeast. Yeast reconstituted NLRP3/ASC/caspase-1, beta-gal luminescence, 24 h. inhibition, % at 10 µM. 330,000 tested, 0.39% active;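 active = inhibition of 50% or more; inactive = inhibition below 50%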;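 also: plate controls were induced DMSO wells for no effect and uninduced yeast grown without galactose for full effect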
# tim10-1 inh: growth inhibitors of tim10-1 mutant yeast; inhibition, % at 20 µM; S. cerevisiae tim10-1 ts strain growth, BacTiter-Glo, 24 h; 330,000 tested, 2.2% active;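 active = inhibition of at least 40%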;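 also: mutant grown at 25 °C; 0% = DMSO wells with yeast and 100% = wells holding no yeast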
# tim10-1 conf: tim10-1 yeast growth inhibition, confirmed. shares compounds with tim10-1 inh. S. cerevisiae tim10-1 ts strain growth, BacTiter-Glo, 24 h. inhibition, % at 20 µM. 7,400 tested, 56% active;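 active = inhibition of yeast growth at or above a set limit in either of two repeat tests at 20 µM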;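 also: tim10-1 mutant grown at permissive 25 °C to find synthetic lethal compounds; 0% = DMSO yeast wells and 100% = medium wells without yeast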
# tim10 confirm: TIM10 yeast growth inhibition, confirmed | shares compounds with TIM10 inh | S. cerevisiae tim10 strain growth, BacTiter-Glo luminescence, 24 h | inhibition, % at 10 µM | 4,600 tested, 63% active;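 active = inhibition of yeast growth at or above a set limit in either of two replicates at 10 µM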;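 also: this counterscreen used the strain with wild-type TIM10; 0% = yeast with DMSO and 100% = medium wells lacking yeast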
# tim23-1 confirm: tim23-1 yeast growth inhibition, confirmed | shares compounds with tim23-1 inh | inhibition, % at 20 µM | S. cerevisiae tim23-1 growth, BacTiter-Glo luminescence, 24 h | 4,400 tested, 83% active;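 active = inhibition above about 39% in either of two replicate wells at 20 µM, limit read from the data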;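 also: temperature-sensitive tim23-1 mutant grown at 25 °C; 0% = DMSO wells with yeast and 100% = medium wells without yeast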
# Active calls of the source: *; . = no result shown.
SMILES,tim23-1 inh,NALP1 inh,TIM10 inh,NLRP3 yeast inh,tim10-1 inh,tim10-1 conf,tim10 confirm,tim23-1 confirm
Cc1cccnc1Nc1nc(-c2ccc(O)cc2O)cs1,88.4*,-33.0,30.6,16.5,43.7*,28.4,.,52.5*
O=C(/C(=C/c1ccc(Cl)cc1)c1nc2ccccc2[nH]1)c1ccccc1,51.0*,6.3,51.4*,23.2,42.3*,37.5*,35.2*,57.5*
O=C(NCCN1CCOCC1)NC1(C(F)(F)F)Oc2ccccc2O1,9.7,15.6,-10.4,4.2,6.6,.,.,.
CCCN(CCC)S(=O)(=O)c1ccc(NC(=O)COc2ccccc2)cc1,37.8,-0.5,39.6,22.0,52.4*,37.5*,.,.
O=C(Nc1ccccc1C(=O)NC1CC1)c1ccc([N+](=O)[O-])o1,63.6*,.,39.9,10.2,48.0*,33.8*,.,65.7*
O=c1oc2ccccc2c(O)c1/C=C1\C=Nc2ccccc21,-3.5,6.2,68.9*,13.0,64.6*,71.5*,-6.7,.
Clc1ccccc1-c1nnc2sc(-c3ccncc3)nn12,17.8,-9.3,5.4,6.2,21.6,.,.,.
COc1ccc(-n2cnc3cc(NCc4cccs4)ccc32)cc1,58.4*,-21.1,34.1,18.1,40.2*,-1.2,.,40.5*
O=C(Nc1nc(-c2cccs2)c(C(=O)C(F)(F)F)s1)c1ccco1,62.4*,2.6,55.6*,24.5,55.6*,72.8*,58.8*,78.8*
CCN(CC)CCOc1ccc2c(c1)C(=NO)c1cc(OCCN(CC)CC)ccc1-2,-10.3,19.2,-14.3,-1.0,-14.0,.,.,.
CCOC(=O)C1CCCN(C(=O)c2sc3nc(-c4ccc(F)cc4)cn3c2C)C1 (stereo not drawn),41.0,7.6,55.7*,12.8,52.7*,48.3*,42.5*,.
CCCOc1ccc2c(c1)C(=NN=C(N)N)c1cc(OCCC)ccc1-2,62.2*,11.8,31.9,27.7,76.3*,38.5*,.,33.4
C=C(C(=O)c1ccccc1)C(CC(=O)c1ccccc1)c1ccccc1 (stereo not drawn),55.6*,0.6,58.2*,14.1,58.7*,50.8*,-22.8,55.8*
CC1CCN(C2=NC(=O)/C(=C/c3ccccc3F)S2)CC1,52.4*,9.3,13.1,15.2,45.9*,35.4*,.,53.1*
CCC(C)(C)NC(=O)Cn1c(-c2ccc(C)cc2)noc1=O,7.3,.,2.5,2.1,-7.7,.,.,.
COc1ccccc1NS(=O)(=O)c1ccc2oc(=O)ccc2c1,30.0,24.9,46.5*,3.7,42.8*,20.7,44.4*,.
CCNS(=O)(=O)c1ccc2c(c1)NCC2,5.8,17.6,-6.4,-5.4,10.8,.,.,.
Oc1ccc2ccccc2c1C=NC1CCCCC1,54.8*,12.4,17.8,4.0,41.1*,14.1,.,53.5*
O=C(NC(=S)NCc1ccccc1)c1cccs1,61.5*,13.1,34.7,4.9,50.7*,43.4*,.,52.0*
Cc1ccc(S(=O)(=O)NCC2CCC(C(=O)NCc3cccnc3)CC2)cc1 (stereo not drawn),-9.5,-1.6,-21.2,-0.9,-15.5,.,.,.
Cc1cc(/C=N/n2c(COc3ccccc3C)nc3ccccc3c2=O)c(O)c([N+](=O)[O-])c1,32.2,17.0,43.4*,25.3,40.7*,28.6,26.2,.
COc1cc(OC)cc(N(C(=O)c2snc(C(N)=O)c2N)C(C(=O)NCC2CCCO2)c2ccc(C)o2)c1 (stereo not drawn),7.5,5.0,-7.6,5.3,12.8,.,.,.
CCOC(=O)c1cnc2c(N=Nc3ccccc3)c(N)nn2c1N,-0.2,3.7,10.7,2.7,3.9,.,.,.
CCc1n[nH]c(=S)n1/N=C/c1ccc(N(CC)CC)cc1,18.5,8.8,45.0*,34.5,42.3*,11.2,22.8,.
CCN1/C(=C/C=C/c2sc3ccccc3[n+]2CC)Sc2ccccc21,85.1*,.,83.5*,42.8,77.4*,76.7*,76.2*,84.8*
C/C(=N\Nc1ccccc1)c1cccc(N)c1,7.8,0.7,0.7,7.3,-1.4,.,.,.
N/C(=N\OC(=O)Nc1ccccc1)c1ncc([N+](=O)[O-])s1,77.1*,.,56.7*,19.2,51.2*,47.7*,60.2*,18.9
